In paper PMC4336329 (PLoS ONE, 2015):
Out of some 310,000 compounds screened, about 14,000 (4.5%) showed an effect of 50% or more. The effect is printed as a negative number. The entries come from a sample that favours strong results as a whole.

Target: human ether-à-go-go-related gene (hERG) potassium channel (human, UniProt Q12809)
Assay: primary screen, population patch clamp on CHO cells stably expressing hERG; higher = less effect of the substance
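Also: peak tail current of the secondary pulse compared with the same well before compound.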

human ether-à-go-go-related gene (hERG) potassium channel, sequence (Q12809 whole entry, looked up): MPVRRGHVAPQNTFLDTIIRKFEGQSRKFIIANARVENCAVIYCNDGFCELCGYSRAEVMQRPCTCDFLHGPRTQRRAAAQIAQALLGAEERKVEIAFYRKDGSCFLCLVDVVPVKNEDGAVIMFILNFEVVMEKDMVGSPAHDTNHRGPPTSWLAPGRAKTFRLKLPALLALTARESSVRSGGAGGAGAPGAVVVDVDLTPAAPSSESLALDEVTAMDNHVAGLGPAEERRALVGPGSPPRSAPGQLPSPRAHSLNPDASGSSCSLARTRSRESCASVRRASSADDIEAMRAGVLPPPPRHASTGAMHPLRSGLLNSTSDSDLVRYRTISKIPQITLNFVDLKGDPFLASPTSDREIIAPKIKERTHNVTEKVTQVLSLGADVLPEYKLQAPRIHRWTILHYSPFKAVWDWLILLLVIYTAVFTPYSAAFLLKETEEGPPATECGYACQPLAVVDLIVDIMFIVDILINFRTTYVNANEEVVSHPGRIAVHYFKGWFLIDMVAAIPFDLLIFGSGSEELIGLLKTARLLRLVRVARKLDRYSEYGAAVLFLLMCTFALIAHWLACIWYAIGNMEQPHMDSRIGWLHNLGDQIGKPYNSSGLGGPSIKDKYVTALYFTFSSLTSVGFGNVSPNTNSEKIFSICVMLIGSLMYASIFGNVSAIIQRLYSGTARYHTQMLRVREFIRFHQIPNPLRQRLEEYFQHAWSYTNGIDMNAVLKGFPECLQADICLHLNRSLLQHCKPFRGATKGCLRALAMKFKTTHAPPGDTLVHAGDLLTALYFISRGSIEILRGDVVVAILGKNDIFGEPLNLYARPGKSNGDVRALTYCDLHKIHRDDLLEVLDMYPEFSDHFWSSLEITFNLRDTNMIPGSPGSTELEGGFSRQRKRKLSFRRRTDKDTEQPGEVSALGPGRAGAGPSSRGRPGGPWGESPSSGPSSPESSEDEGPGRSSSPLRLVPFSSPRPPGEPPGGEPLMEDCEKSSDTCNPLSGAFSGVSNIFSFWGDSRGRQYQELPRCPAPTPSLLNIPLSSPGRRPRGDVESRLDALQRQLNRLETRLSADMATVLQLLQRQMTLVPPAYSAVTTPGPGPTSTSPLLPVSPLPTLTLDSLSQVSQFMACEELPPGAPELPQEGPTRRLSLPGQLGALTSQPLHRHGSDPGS

| Compound | hERG current change (%, negative = inhibition) at 10uM [%] |
| --- | --- |
| COc1cc(/C=C2/C(=N)N3N=C(CC(=O)N4CCOCC4)SC3=NC2=O)ccc1OC(C)c1ccccc1 (stereo not drawn) | 11.7 |
| C/C(=N\NC(=O)CSc1nc(C)cc(C)n1)c1ccc2c(c1)OCCO2 | 18.3 |
| C[C@@H]1CC=C[C@H]2[C@H]1C(=O)N(Cc1ccccc1)[C@H]2c1ccc2ccccc2c1 | 3.52 |
| COC(=O)C1=C(c2ccc(OC(F)(F)F)cc2)C[C@@H]2CC[C@H]1N2C(=O)NCC1CC1 | -58.6 |
| COc1ccc(OC)c(NS(=O)(=O)c2ccc(Br)s2)c1 | -12.4 |
| Cc1cccc(N2CCN(C(=O)COc3cc(=O)n(C)c4ccccc34)CC2)c1C | -61.2 |
| CN1CCN(CCCNC(=O)c2nnc(Cc3c(F)cccc3Cl)o2)CC1 | -3.44 |
| CN(C)S(=O)(=O)c1ccc(NC(=O)C2CC(=O)N(Cc3ccccc3Cl)C2)cc1 (stereo not drawn) | -0.379 |
| O=C(CSc1nnc(-c2ccc(F)cc2)o1)Nc1ccc(S(=O)(=O)N2CCCC2)cc1 | -2.73 |
| O=C(NCc1cccs1)c1cc(S(=O)(=O)N2CCOCC2)c(Cl)cc1Cl | -81.6 |
| COP(=O)(OC)C(Nc1ccccc1)c1ccccc1 (stereo not drawn) | 11.4 |
| COc1ccc(-c2csc3nc(-c4ccccc4OC)oc(=O)c23)cc1 | 19.1 |
| Cc1nc(Nc2cccc(O)c2)c2c3c(sc2n1)CCC3 | -1.85 |
| CCCC(=O)Nc1ccc(C(=O)NNC(=O)c2cccs2)cc1 | 12.2 |
| CCN(CC)P(=S)(c1c(C)nc2ccccn12)c1c(C)nc2ccccn12 | -9.33 |
| CCOc1ccccc1C(=O)NCCNC(=O)c1ccccc1OCC | -2.01 |
| Cn1c(C(=O)NC2CC2)cc(=O)n(C)c1=O | -8 |
| N=c1c(S(=O)(=O)c2ccc(Br)cc2)cc2c(=O)n3ccccc3nc2n1C1CCCCC1 | 22.8 |
| O=C(Cn1c(-c2ccccc2)noc1=O)Nc1ccc(N2CCCCCC2)cc1 | 6.95 |
| Nc1nc(N2CCN(c3ccccc3)CC2)n[nH]1 | 4.2 |
| O=C(CN1CCN(S(=O)(=O)c2ccc(Br)cc2)CC1)N/N=C/c1cccs1 | -58.4 |
| Cc1cc(N2CCN(c3nnnn3-c3ccccc3)CC2)n2ncnc2n1 | -60.2 |
| CC(=O)Nc1ccc2c(CSc3nnc(-c4cccnc4)n3-c3ccc(C)cc3C)cc(=O)oc2c1 | -17.8 |

| Compound | hERG current change (%, negative = inhibition) at 10uM [%] |
| --- | --- |
| CC1CCCCN1CC(=O)NC(=O)NCc1ccccc1 (stereo not drawn) | 16.8 |
| Cc1cc(NN)nc(NS(=O)(=O)c2ccccc2)n1 | 25.7 |
| O=C(Nc1cccc(Cl)c1)Nc1cnccn1 | 29.1 |
| COc1ccc(OC)c(C2(O)CSC(=Nc3cccnc3)N2Cc2ccco2)c1 (stereo not drawn) | -16.3 |
| CCC(C)c1ccccc1N1CC(C(=O)N2CCN(C(=O)c3ccco3)CC2)CC1=O (stereo not drawn) | -12.6 |
| O=C(N/N=C/c1ccc(O)cc1O)C(=O)N/N=C/c1ccc(O)cc1O | 14.1 |
| COc1ccc(Cl)cc1NC(=O)CN(C)C(=O)c1cn(-c2ccccc2)nc1-c1cccnc1 | -59.9 |
| CSc1ncc(C(=O)Nc2ccccc2C)c(C)n1 | 12.5 |
| CCN(CC(=O)Nc1ccc(Cl)c(C(F)(F)F)c1)CC(=O)NC1CCS(=O)(=O)C1 (stereo not drawn) | -13.2 |
| Cc1ccc(S(=O)(=O)N2CCN(CC(=O)N/N=C/C=C/c3ccccc3)CC2)cc1 | -73.8 |
| CCn1cnc2cc(NCc3ccc(N(C)C)cc3)ccc21 | -8.28 |
| CC(CNS(=O)(=O)c1ccc2c(c1)CC(=O)N2C)c1ccccc1 (stereo not drawn) | -12.3 |
| COC1(OC)N=C(N)C2(C#N)C(c3ccc(C)cc3)C12C#N (stereo not drawn) | 10.1 |
| CC(C#N)Sc1nnc(-c2ccccc2F)n1C1CC1 (stereo not drawn) | 18.2 |
| COc1ccc(OC)c(N(CC(=O)NC2CC3CCC2C3)S(=O)(=O)c2ccccc2)c1 (stereo not drawn) | -59.7 |
| c1ccc2[nH]c(N3CCOCC3)nc2c1 | 8.82 |
| COCCOC1CCN(C(=O)C2CCC(=O)N(Cc3cccc(F)c3)C2)CC1 (stereo not drawn) | 20.1 |
| O=C(C[n+]1cc(-c2ccc(Cl)cc2)n2c1CCC2)Nc1nc(-c2ccccc2)cs1.[Cl-] | -0.843 |
| CCc1nnc(NC(=O)c2sc3nc4cc(C)ccc4cc3c2N)s1 | 13 |
| Cc1nc2c(ccc3nc(NC(=O)c4ccc(S(=O)(=O)N(C)C)cc4)sc32)s1 | 15.2 |
| O=C(NCC(=O)N(Cc1ccco1)C(C(=O)NC1CCCC1)c1ccncc1)c1cccs1 (stereo not drawn) | -0.29 |
| CCC(C)n1c(=N)c(C#N)cc2c(=O)n3ccccc3nc21 (stereo not drawn) | -40.9 |
| CCOc1ccc2[nH]c3c(NCCN(C)C)ncnc3c2c1 | -19 |

| Compound | hERG current change (%, negative = inhibition) at 10uM [%] |
| --- | --- |
| CCOC(=O)C1CCN(C(=O)C2CCN(S(=O)(=O)c3cc(Cl)ccc3Cl)CC2)CC1 | -30.1 |
| CCN1/C(=C2\SC(=S)N(Cc3ccccc3)C2=O)Sc2ccccc21 | 13.6 |
| COc1ccc(NC(=O)c2nn(C34CC5CC(CC(C5)C3)C4)cc2[N+](=O)[O-])cc1 | -0.0263 |
| COc1ccc(C(=O)NCc2ccc(N3CCN(C)CC3)cc2)cc1 | 5.1 |
| CS(=O)(=O)Nc1ccc(C(=O)NCCc2ccccc2)cc1 | -69.6 |
| COc1cccc2c(=O)cc(C)n(CC(=O)Nc3ccc(C)c(C)c3)c12 | -5.88 |
| Br.CCOC(=O)Cn1c(=N)n(Cc2ccccc2)c2ccccc21 | -34.6 |
| CCOC(=O)N1CCC(NS(=O)(=O)c2ccc3c(c2)oc(=O)n3C)CC1 | 1.74 |
| Cl.OCCNc1nc(Nc2ccc(Br)cc2)nc2ccccc12 | -36.3 |
| COc1cccc(-c2cc(C(=O)NC3CCCC3)c3ccccc3n2)c1 | -36.8 |
| O=C(NCCCNC(=O)c1cnccn1)c1ccc(Cl)c(Cl)c1 | -15.6 |
| Cc1ccsc1/C=N/Nc1ncc(Cl)cc1Cl | 5.75 |
| CCc1ccc(C(=O)COC(=O)CNC(=O)c2ccc(Br)o2)cc1 | -64 |
| COC(=O)Cn1c2ccc(Cl)cc2c2nc(C)sc21 | 5.43 |
| CC1CCN(CC#CCOc2ccc(Cl)cc2)CC1.O=C(O)C(=O)O | -5.81 |
| Clc1cc(Br)ccc1OCCN1CCOCC1.O=C(O)C(=O)O | -2.95 |
| CN(CC(=O)Nc1ccccc1Cl)C(=O)c1ccc(COc2ccccc2)cc1 | -12.9 |
| Cn1c(/C(C#N)=C2/CCCCCN2)nc2ccccc21 | -12.5 |
| O=C1CCN(Cc2ccccc2)CCN1[C@H](COc1ccccc1)c1ccccc1 | -57.9 |
| O=C(NCCc1ccc(Cl)cc1)c1ccc(CNc2c(N3CCOCC3)c(=O)c2=O)cc1 | 25.7 |
| O=C(c1ccco1)N1CCN(Cc2nc(Cc3ccccc3)no2)CC1 | -8.87 |
| Cc1ccc(-c2noc(CN(C(=O)CCCN3C(=O)c4ccccc4C3=O)C(C)C)n2)cc1 | -39.7 |
| Fc1ccccc1Cc1noc(CN2CCN(C/C=C/c3ccccc3)CC2)n1 | -74 |

| Compound | hERG current change (%, negative = inhibition) at 10uM [%] |
| --- | --- |
| CCOC(=O)N1CCC(N2Cc3cccc(C(=O)Nc4ccc(N(CC)CC)cc4C)c3C2=O)CC1 | -7.16 |
| CCn1c(N2CCN(CC(=O)Nc3cccc(C)c3C)CC2)nc2ccccc21 | -63.6 |
| CN(CCCNC(=O)c1cccn2c(=O)c3ccccc3nc12)Cc1ccccc1 | -74.1 |
| CCCCN(C)C(=O)C1CCN(C/C(C)=C/c2ccccc2)CC1.O=C(O)C(=O)O | -73.4 |
| CNc1nc(-c2ccc(OC)cc2)c(-c2ccc(OC)cc2)s1 | -12.7 |
| C=CCNC(=S)N/N=C(\C)c1ccc(-n2ccnc2)cc1 | -43 |
| CCc1ccccc1NC(=O)COc1ccc2c(c1)OCO2 | -4.6 |
| COc1cc(C(=O)Nc2nc3ccc4nc(C)sc4c3s2)cc(OC)c1OC | -5.34 |
| Cc1c(CC(=O)N[C@H](C(=O)O)C(C)C)c(=O)oc2cc3c(cc12)CCC(C)(C)O3 | 23.1 |
| Cl.N=c1n(CCN2CCCCC2)c2ccccc2n1CC(O)c1ccco1 (stereo not drawn) | -55.2 |
| O=C(O)CCn1c2c(c3ccccc31)CCCC2 | 25.3 |
| CCN(c1ccccc1)S(=O)(=O)c1ccc(Oc2ccc(C(C)=O)cc2OC)nc1 | -26.2 |
| C/C(=N/Nc1ccccc1[N+](=O)[O-])c1ccc([N+](=O)[O-])cc1 | 5.07 |
| CCOc1ccc(C(=O)N2CCn3c2nc2ccccc23)cc1 | -5.37 |
| C/C(=N\NC(=O)COc1ccccc1F)c1cc2ccccc2o1 | 3.99 |
| Cc1ccc(OCc2nc(C#N)c(NCCCn3ccnc3)o2)cc1 | -56 |
| Cc1cccc(Nc2nc3c(s2)CCCC3)c1 | -8.11 |
| OCCC1CN(CCCc2ccccc2)CCN1CCc1ccccc1 (stereo not drawn) | -77.2 |
| CCN(CC)CCOC(=O)c1ccc(Cl)cc1Cl.Cl | -55.4 |
| O=C(CSc1ccccc1F)Nc1ccc(N2CCOCC2)cc1 | 3.82 |
| O=C(O)CN1C(=O)C2C3C=CC(C2C1=O)C1C(=O)N(CC(=O)O)C(=O)C31 (stereo not drawn) | 21.8 |
